Reference: PubChem BioAssay AID504850 (National Center for Advancing Translational Sciences (NCATS), 2011)
The whole screen tested about 2,300 compounds, of which about 1,200 (52%) were called active. Roughly 34% stayed inconclusive and do not appear here. So high a share suggests a set chosen from earlier hits. Some of the results follow. Values without a mark were called inactive. The call rests on the fitted dose curve; in most records, active means well fitted inhibition curve with a large enough effect; inconclusive means small, poorly fitted or top-dose-only effect, or effect the other way; inactive means no such curve, though single readings can be large or run the other way.

Experiment: Confirmation screen for delayed death inhibitors of the malarial parasite plastid, 48 hour incubation; further: nearly all actives have a fitted effect of over 65% in size
Conditions: P. falciparum-infected erythrocytes, luciferase growth; series mostly up to 28.7 µM; activity change, negative = inhibition: at the top concentration
Procedure, shortened: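 Single-generation (48 h, 37 C) exposure of integrated firefly luciferase-reporter P. falciparum in red cells, 0.1% parasitemia at 2% hematocrit, Albumax-supplemented RPMI. Falling luciferase signal marks parasite growth inhibition.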
On the % scale 0 is the no-effect control and ±100 the full control effect; potency means the concentration at half of the fitted maximal effect.

| SMILES | Potency | activity change, negative = inhibition [%] |
| --- | --- | --- |
| CC(C)N1C/C(=C/c2ccsc2)C(=O)/C(=C/c2ccsc2)C1 | 5.01 µM (active) |  |
| CCOc1ccc(CCn2c(-c3ccco3)nc3ccccc3c2=O)cc1OCC | 10 µM (active) |  |
| COc1cc(/C=C(/C#N)C(=O)NCc2ccccc2)cc(OC)c1OC | 14.1 µM (active) |  |
| Cc1c(C(=O)N2CCN(c3ccc([N+](=O)[O-])cc3)CC2)sc2ncn(CC(=O)N3CCOCC3)c(=O)c12 | 12.6 µM (active) |  |
| CCOCCCn1c(C)nc2c(c1=O)c1nc3ccccc3nc1n2CCC1=CCCCC1 | 7.08 µM (active) |  |
| C/C(CC(=O)NC1CCCCC1)=N\NC(=O)COc1ccc(C)cc1Br |  | -22.2 |
| COc1cccc(CN(C)Cc2cc(=O)oc3c(C)c(C)ccc23)c1 |  | -26.2 |
| Brc1ccc(/C=N/Nc2ncnc3c2cnn3Cc2ccccc2)cc1 | 3.98 µM (active) |  |
| Cc1ccc(Cl)cc1N1CCN(Cc2nc3c(c(=O)[nH]c(=O)n3C)n2CCc2ccccc2)CC1 | 7.08 µM (active) |  |
| Cc1ccc(S(=O)(=O)Nc2cccc3cccnc23)cc1 | 7.08 µM (active) |  |
| Cn1nccc1C(=O)N1CCc2c([nH]c3ccccc23)C1c1ccc(F)cc1 (centres undefined) | 7.94 µM (active) |  |
| Cc1ccc(C(=O)C(C(=O)/C=C/c2ccccc2)=C2SCCCS2)cc1 | 14.1 µM (active) |  |
| CN(C)c1ccc(CNc2ncnc3sccc23)cc1 |  | -16 |
| CC(C)(C)c1ccc(C(=O)Nc2sc3c(c2C(=O)O)CCC3)cc1 | 11.2 µM (active) |  |
| CCc1nc(SCC(=O)Nc2ccccc2OC)c2c(C)c(C)sc2n1 | 12.6 µM (active) |  |
| O=c1[nH]c(C2CCN(S(=O)(=O)c3cccc([N+](=O)[O-])c3)CC2)nc2c1nnn2Cc1ccccc1 | 10 µM (active) |  |
| Cc1ccc(CN(Cc2ccccn2)C(=O)Nc2ccc(C)c(C)c2)cc1 | 14.1 µM (active) |  |
| CCSc1nnc(N2C(=O)c3ccc(C(=O)c4ccc(C(=O)O)cc4)cc3C2=O)s1 |  | 2.35 |
| ClC(/C=N/n1cnnc1)=C/c1ccccc1 | 14.1 µM (active) |  |
| O=C(CN1CCCCC1)N/N=C/c1ccc(Cl)cc1 |  | 4.48 |
| O=C(COc1ccc(Cl)cc1)Nc1cc(S(=O)(=O)N2CCCCC2)ccc1N1CCCCC1 | 5.62 µM (active) |  |

| SMILES | Potency | activity change, negative = inhibition [%] |
| --- | --- | --- |
| N#Cc1ccc(Oc2ccc(-c3nc4ccccc4nc3-c3ccccc3)cc2)cc1C#N | 11.2 µM (active) |  |
| OC(CN1C2=NCCN2c2ccccc21)c1ccc2c(c1)OCO2 (centres undefined) | 5.01 µM (active) |  |
| C[N+]1(CCCCSc2ccc(O)cc2)CCCCC1 | 7.08 µM (active) |  |
| CCOC(=O)c1c(NC(=S)N2CCCCC2)sc2c1CCN(C(=O)OCC)C2 | 5.62 µM (active) |  |
| COc1ccc(CN2CCN(C(=O)c3ccc(CNS(=O)(=O)c4ccc(C)cc4)cc3)CC2)c(OC)c1OC | 12.6 µM (active) |  |
| CN(C)c1ccc(S(=O)(=O)N2CCCCC2)cc1NC(=O)C1=NN(c2ccccc2)C(=O)CC1 | 8.91 µM (active) |  |
| O=Cc1s/c(=N\S(=O)(=O)c2ccccc2)n(CCCCl)c1Cl |  | -12.4 |
| COc1ccc(NC(=O)[C@H](Cc2c[nH]c3ccccc23)NC(=O)[C@@H]2Cc3ccccc3CN2)cc1 | 7.94 µM (active) |  |
| CC(C)[C@H](NC(=O)N1CCn2c1nc1ccccc12)C(=O)N[C@H](C(=O)O)c1ccccc1 |  | -7.59 |
| Cc1c(-c2ccccc2)nc2ccccc2c1C(=O)Nc1ccncc1 | 0.501 µM (active) |  |
| Cc1ccc(-n2ncc3c2CC(C)(C)CC3NC(=O)c2c(C)noc2C)cc1 (centres undefined) | 11.2 µM (active) |  |
| CCCCSc1nnc(-c2cc3c(C(F)(F)F)nn(C)c3s2)n1C | 12.6 µM (active) |  |
| COc1cccc(COC(=O)C2CC(=O)N(Cc3ccco3)C2)c1OC (centres undefined) |  | -19.1 |
| C=CCNC(=O)c1cnc2n(c1=O)CCS2 |  | -0.495 |
| Cc1ccc2[nH]c3c(c2c1)CCCC3NC(=O)CCl (centres undefined) | 4.47 µM (active) |  |
| COC(=O)CC1C(=O)NCCN1C(=S)Nc1ccc(F)cc1 (centres undefined) | 14.1 µM (active) |  |
| CNC(=S)N(CCc1c(C)[nH]c2ccc(C)cc12)Cc1cc(OC)c(OC)c(OC)c1 | 12.6 µM (active) |  |
| CCN(CC)CCNC(=O)C1c2cc(OC)c(OC)cc2C(=O)N2CCc3ccccc3C12 (centres undefined) | 7.08 µM (active) |  |
| Cc1cc(C)cc(NC(=O)c2ccc(CN3CCc4ccccc4C3)cc2)c1 | 14.1 µM (active) |  |
| CSCCC(NC(=O)c1ccccc1Cl)C(=O)N1CCN(C(c2ccccc2)c2ccccc2)CC1 (centres undefined) | 3.98 µM (active) |  |
| CCc1ccc(NC2=CC(=O)C(=O)c3ccccc32)cc1 | 0.501 µM (active) |  |

| SMILES | Potency | activity change, negative = inhibition [%] |
| --- | --- | --- |
| CSC1=NC(C)(C)C=C(/C=C/c2ccc(Cl)cc2Cl)N1 | 1.78 µM (active) |  |
| COc1ccc(CCNC(=O)c2cc3c(=O)n4cccc(C)c4nc3n(Cc3ccco3)c2=N)cc1OC | 12.6 µM (active) |  |
| CCOC(=O)c1c(C)c(-c2ccccc2)n(CC(=O)NCCCN(CC)CC)c1C | 12.6 µM (active) |  |
| N=c1c2c(n(Cc3ccc(Cl)cc3)c3c1CCC3)CCC2 | 0.562 µM (active) |  |
| COC1C(OC(=O)/C=C/C=C/C=C/C=C/C(=O)O)CCC2(CO2)C1C1(C)OC1CC=C(C)C (centres undefined) | 0.0562 µM (active) |  |
| COc1ccc(CNC(=O)C[C@H]2C(=O)N(C3CCCCC3)C[C@@H]2Cc2ccccc2)cc1 | 11.2 µM (active) |  |
| CC1CN(c2nc(-c3ccc(Br)cc3)nnc2-c2ccccc2)CC(C)N1 (centres undefined) | 3.98 µM (active) |  |
| Cc1cc(OCCN2CCN(S(=O)(=O)c3ccccc3F)CC2)ccc1C(C)C |  | -46.5 |
| CCCC(=O)NC(c1ccccc1)c1c(O)ccc2ccccc12 (centres undefined) | 7.08 µM (active) |  |
| O=C(CN1C2=NCCCN2c2ccccc21)c1ccc2c(c1)OCO2 | 11.2 µM (active) |  |
| COC(=O)[C@@]12CCCN1[C@H](c1ccc(-c3cccc(Cl)c3)c(OC)c1)[C@H]1C(=O)N(C)C(=O)[C@H]12 | 2.82 µM (active) |  |
| Cc1ccc(-n2nnnc2SCC(=O)Nc2ccccc2-c2ccccc2)cc1C |  | -14.7 |
| CC1(C)Cc2c(ccc3ccccc23)C(c2cc3ccccc3oc2=O)=N1 | 12.6 µM (active) |  |
| O=Nc1c(-c2c(O)[nH]c3cc(Br)ccc23)[nH]c2ccccc12 | 7.08 µM (active) |  |
| O=C(/C=C/c1cccnc1)/C=C/c1cccnc1 | 4.47 µM (active) |  |
| O=[N+]([O-])c1cccc(-c2c[n+]3c(n2-c2ccccc2)SCC3)c1 | 2.51 µM (active) |  |
| O=C(COc1ccc(Br)cc1)Nc1cc(S(=O)(=O)N2CCCCC2)ccc1N1CCCCC1 | 5.62 µM (active) |  |
| Cc1cc(C)n(-c2ccc(C(=O)Nc3ccc(S(=O)(=O)NCc4ccco4)cc3)cc2)n1 | 10 µM (active) |  |
| COc1ccc(C(=O)NC2CC2)cc1OC1CCN(C/C=C/c2ccccc2)CC1 | 8.91 µM (active) |  |
| CSc1nnc(C)c(=O)[nH]1 |  | 4.83 |
| CCOC(=O)CSc1nc2sc3c(c2c(=O)n1C1CCCCC1)CCN(C)C3 | 3.16 µM (active) |  |

| SMILES | Potency | activity change, negative = inhibition [%] |
| --- | --- | --- |
| Cc1nnsc1C(=O)Nc1ccccc1 |  | 14.9 |
| Cc1c(CCO)sc[n+]1CC(=O)OCCC12CC3CC(CC(C3)C1)C2 | 8.91 µM (active) |  |
| Cn1nc([N+](=O)[O-])nc1Sc1nnc(-c2ccccc2)o1 | 11.2 µM (active) |  |
| CN1CCN(c2ncnc3c2c(-c2ccccc2)cn3-c2ccc(F)cc2)CC1 | 11.2 µM (active) |  |
| COC(=O)c1c(-n2c(C)cc(C=O)c2C)sc2c1CCCC2 | 14.1 µM (active) |  |
| Cc1ccc2c(c1)cc(C(=O)NCc1ccccc1)n2C |  | -7.89 |
| CSc1ccc(CNC(=O)C(C)n2nc(C)c3c(C)n(-c4ccccc4)nc3c2=O)cc1 (centres undefined) | 14.1 µM (active) |  |
| COc1cccc([C@@H]2Oc3ccc(OC)cc3C(=O)[C@H]2O)c1 | 7.94 µM (active) |  |
| CCC/C(=N\NC(=O)c1ccco1)c1ccc(Cl)s1 | 11.2 µM (active) |  |
| C[C@@H]1[C@H](O)C[C@@]23COC(=O)C2=CCCC3[C@@]1(C)CCC1COC(=O)C1 (some centres undefined) |  | -24.3 |
| O=C(CC(c1ccccc1)c1cc(Br)ccc1O)NCCN1CCOCC1 (centres undefined) | 12.6 µM (active) |  |
| Nc1nonc1-n1nnc(C(=O)N/N=C/c2ccc(Cl)cc2)c1-c1ccc2c(c1)OCO2 | 0.0562 µM (active) |  |
| Cc1ccc(CS(=O)(=O)Cc2ccc(C(=O)NC3CCCC3)o2)cc1 | 11.2 µM (active) |  |
| Cc1c(C#N)c(NC(=O)CCl)n(Cc2ccccc2)c1C | 7.08 µM (active) |  |
| N#CCCn1nc(-c2ccc(Cl)cc2)cc1Nc1ccccc1NC(=O)C(F)(F)F |  | -22.3 |
| N#CCc1nc(C(c2ccccc2)c2ccccc2)no1 | 7.94 µM (active) |  |
| Cc1cccc(NC(=O)CSc2nc3ccccc3nc2N2CCCC2)c1 | 14.1 µM (active) |  |
| Cc1ccc(C(=O)NC2CCCCC2)cc1S(=O)(=O)N1CCCC1 | 11.2 µM (active) |  |
| Cc1cccc(NC(=O)COC(=O)c2cccc3c2C(=O)c2ccccc2C3=O)c1C | 15.8 µM (active) |  |
| CC(C)Cc1ccc(CN2CCCC(NC(=O)CCn3cnnn3)C2)cc1 (centres undefined) |  | -7.89 |
| COc1ccc(NC(=O)CCCn2nc(C)c3c(C)n(-c4ccccc4)nc3c2=O)cc1 | 11.2 µM (active) |  |
